Assay outcomes deposited in PubChem BioAssay by National Center for Advancing Translational Sciences (NCATS).
Only a selection was taken, and hits are over-represented in it overall.
NPSR antag = neuropeptide S receptor (human) antagonism, cAMP; AID 1461; Potency, µM (doses to about 38.3 µM), without a hit: top-dose activity change, negative = inhibition, most hits filed as inhibitors; Q6W5P4; CHO-NPSR cells, cAMP TR-FRET, antagonist mode; 220,000 tested, 1% active; note: potency is the fitted concentration of half-maximal effect; % is set by controls: 0 for no effect and ±100 for the full control effect; nearly all actives have a fitted effect of over 50% in size
RXFP1 antagonist = antagonists of human relaxin receptor RXFP1 | Q9HBX9 | HEK293-RXFP1, relaxin-stimulated cAMP HTRF, 30 min; hits give low values | activity change, negative = inhibition, % at 57.5 µM | 350,000 tested, 0.59% active;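 active = activity change of -60% or lower, but not beyond a set lower limit; inconclusive = change between -60% and -40%, or beyond the set limit; inactive = change above -40%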; note: % is set by controls: 0 for no effect and ±100 for the full control effect
TSHR antag = human thyrotropin receptor antagonism. P16473. TSHR-expressing cells, TSH-stimulated cAMP HTRF, 2 h; hits give low values. activity change, negative = inhibition, % at 11.5 µM. 330,000 tested, 0.2% active;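 active = activity change below a set negative limit, meaning inhibition stronger than a set level, cut at about -70% in these data; inconclusive = activity change between two set negative limits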; note: % is set by controls: 0 for no effect and ±100 for the full control effect
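Freshly harvested TSHR cells receive pin-tooled compound, then EC80 TSH at 4nM final. After 2 hours at 37 deg C, antibody in lysis buffer and cAMP-d2 are added; 30 minutes at ambient temperature precede the HTRF read.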
RXFP1 ag = activates the human relaxin receptor RXFP1; Potency, µM (doses to about 57.5 µM), for inactives: top-dose activation, most hits filed as activators; HEK293T-RXFP1 cAMP TR-FRET, 30 min; response scale: percent of porcine relaxin response, buffer zero; Q9HBX9; 370,000 tested, 0.3% active; AID 2676; note: potency is the fitted concentration of half-maximal effect; % is set by controls: 0 for no effect and ±100 for the full control effect; nearly all actives have a fitted effect of over 60% in size
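Agonist response is measured as cAMP accumulation in an RXFP1-transfected HEK293T line under PDE4 inhibition. Values are scaled between buffer-only and 29 nM porcine relaxin, and EC50s come from standard Hill equation fits.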
PTHR1 ag = activates the human parathyroid hormone receptor PTHR1; HEK293 GP2 PTHR1 cells, GloSensor cAMP luminescence, 1 h; Potency, µM (highest dose often 115 µM), inactives show at the highest dose activation, usual class: activators; 410,000 tested, 0.075% active; note: potency is the fitted concentration of half-maximal effect; nearly all actives have a fitted effect of over 55% in size
Target sequence (Q03431 whole entry, looked up): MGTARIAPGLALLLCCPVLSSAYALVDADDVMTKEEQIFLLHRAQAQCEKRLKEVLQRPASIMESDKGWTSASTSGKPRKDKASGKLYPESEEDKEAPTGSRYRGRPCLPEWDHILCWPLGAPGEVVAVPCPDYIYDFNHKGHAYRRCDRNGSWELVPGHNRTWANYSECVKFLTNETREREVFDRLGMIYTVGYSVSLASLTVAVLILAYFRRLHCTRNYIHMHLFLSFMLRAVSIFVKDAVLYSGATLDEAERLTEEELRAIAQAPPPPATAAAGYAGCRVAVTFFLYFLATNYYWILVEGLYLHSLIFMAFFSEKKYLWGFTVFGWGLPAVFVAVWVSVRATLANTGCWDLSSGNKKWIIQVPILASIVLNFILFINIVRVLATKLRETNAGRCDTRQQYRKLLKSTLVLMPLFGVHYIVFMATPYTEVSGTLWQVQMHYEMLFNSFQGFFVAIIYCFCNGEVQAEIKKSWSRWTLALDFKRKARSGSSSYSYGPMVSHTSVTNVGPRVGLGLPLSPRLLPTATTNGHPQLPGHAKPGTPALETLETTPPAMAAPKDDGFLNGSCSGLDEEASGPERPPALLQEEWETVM
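HEK-293-derived GP2 cells expressing PTHR1 and a GloSensor cAMP reporter, 3,000/well, plated overnight, given luciferin plus IBMX (each 0.5 mM as added) for 1 h at 37 °C, then compound for 1 h at 37 °C. Luminescence was read after 15 min at room temperature.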
HEK293 tox = cytotoxicity counter-screen for GLP-1 receptor inverse agonists; HEK293 cAMP-luciferase reporter cells, luminescence, 24 h; Potency, µM (doses to about 38.3 µM), for inactives: at the highest dose activity change, negative = inhibition, hits mostly inhibitors; 410,000 tested, 0.13% active;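 note: loss of luciferase light is scored as toxicity; potency is the fitted concentration of half-maximal effect; % is set by controls: 0 for no effect and ±100 for the full control effect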
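Compound-treated cells are incubated 24 hr at 37 deg C under 5% CO2 after a 12 hour attachment period, then luciferase detection reagent is added and luminescence is measured following 12 min at room temperature; lowered signal indicates toxicity.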
* hit, by the source's call; i = inactive; ? = inconclusive; / = not tested or not shown; [ ] = dose if it differs, or a comment. Unless noted, calls come from the whole dose curve; as a rule, active = well fitted curve in the direction sought with a large enough effect; inconclusive = small, poorly fitted or top-dose-only effect, or another doubt; inactive = no such curve, though single readings can be large; an effect the other way counts as inactive or inconclusive.

SMILES	NPSR antag	RXFP1 antagonist	TSHR antag	RXFP1 ag	PTHR1 ag	HEK293 tox
CCOC(=O)Cn1c(=O)n(CC2CCCO2)c2nc(-c3ccccc3OC)nc(C(N)=O)c21 (stereo not drawn)	/	-10	/	-4%	16%	-6%
Cc1ccccc1N1CCN(C2CCCN(C(=O)c3cnsn3)C2)CC1 (stereo not drawn)	/	-7	-105*	-6%	i	-15%
CC(NCc1ccc(OCc2ccc(Cl)cc2)cc1)C(O)c1ccccc1 (stereo not drawn)	?	-100*	15	2%	-31%	?
Cc1cccc(C)c1NC(=O)C(c1ccccc1OC(F)(F)F)N1CCN(c2ccc(F)cc2)CC1 (stereo not drawn)	/	/	/	/	-13%	2%
Cc1ccc(S(=O)(=O)NCCC(=O)NC(C)c2ccccc2)cc1 (stereo not drawn)	/	19	1	-2%	-27%	2%
O=C(/C=C/c1ccc(-c2ccccc2[N+](=O)[O-])o1)c1ccco1	?	-64*	-6	1%	-16%	0%
O=C(NC1CCCCC1)c1cc(-c2ccccc2O)on1	/	-18	-80*	1%	-9%	-19%
O=C(NC(Nc1ncc(S(=O)(=O)c2ccc([N+](=O)[O-])cc2)s1)(C(F)(F)F)C(F)(F)F)c1ccc(Cl)cc1	13µM*	-36	-40	-3%	-30%	-21%
COc1ccc(C2CC(=O)N(CC(=O)Nc3cccc(C)c3C)c3ccccc3S2)cc1OC (stereo not drawn)	/	/	/	3%	-38%	-7%
Nc1nonc1C(=O)NCCN=Cc1ccccc1O	1%[46.1 µM]	-6	6	5%	-22%[57.5 µM]	4%
O=C(Nc1c(-c2ccc3c(c2)OCO3)[nH][nH]c1=O)c1ccc2c(c1)OCO2	/	/	/	/	-23%	-6%
COc1ccc(-c2nnn(CC(=O)N(CCCN3CCOCC3)C(C(=O)NC3CCCC3)c3ccco3)n2)cc1 (stereo not drawn)	58%	-1	2	-3%	0%	4%
O=C(CCN1C(=O)c2ccccc2S1(=O)=O)Nc1ccc(F)c(F)c1F	/	-76*	0	0%	i	-1%
COc1cccc(CNC(=O)CCCC(=O)NC(C)CCc2ccccc2)c1 (stereo not drawn)	/	-3	-130*	-1%	i	-5%
Cc1ccc(OCc2cc(C(=O)N3CCN(c4ccccc4)CC3)no2)cc1C	/	2	0	3%	-48%	5%
Cc1cccc(OCC(=O)N(Cc2ccc(C(C)(C)C)cc2)Cc2ccco2)c1	/	-75*	/	-2%	-19%	1%
CCOc1ccc(N=Nc2c(=O)[nH]n3c(=O)c4c([nH]c23)CCCC4)cc1	-31%	-4	-10	1%	-15%	11%
CCOP(=O)(c1ccccc1)c1nc(-c2ccccc2C)oc1N1CCCCC1 (stereo not drawn)	10µM*	-30	-2	-1%	i	-13%
Cc1cc(C=O)c(C)n1-c1ccc(Oc2ccc([N+](=O)[O-])cn2)cc1	-15%	-10	1	2%	i	-20%
O=C(Nc1ccc(N2CCN(C(=O)c3ccccc3F)CC2)cc1)c1cncc(Br)c1	/	-82*	-18	-3%	-46%	-16%
CC(=O)Nc1ccc(Br)c2ccccc12	-25%	4	-3	28µM*	-28%	-2%
COc1cc(C(=O)Nc2nonc2-c2ccc(Cl)cc2)cc(OC)c1OC	/	-8	/	0%	i	-19%
COc1ccc(NC(=S)NC(=O)/C=C/c2ccco2)cc1	-30%	-11	?	-1%	-26%	?
CC(C)CC(C)c1cc(N)nc2nc3ccccc3n12 (stereo not drawn)	?	-61*	-13	3%	i	-19%
COCCCNC(=O)c1sc2nc(C)c(C(=O)Nc3ccc(Cl)cc3)c(-c3ccc(Br)cc3)c2c1N	/	-16	/	35µM*	i	18%
COc1ccc(CN2C(=O)c3cccnc3C2=O)cc1S(=O)(=O)N1CCCC(C)C1 (stereo not drawn)	/	14	19	7.9µM*	-4%	-4%
CC(=O)CSc1nc(-c2cccs2)c(C#N)c(=O)[nH]1	?	22	6	14µM*	2%	0%
Cc1ccc(NC(=O)CN(CCc2ccccc2)S(=O)(=O)c2ccccc2)c(C)c1	/	-5	/	2%	i	-6%
CCN(CC)CCN1C(=O)C(O)=C(C(=O)c2cc3ccccc3o2)C1c1cccnc1 (stereo not drawn)	?	11	30	27%	i	-12%
